Bioassay records from PubChem BioAssay.
VLA-4 inh: inhibition in a human VLA-4 binding assay | hit rate 0.2% among 330,000 | P13612 | inhibition, % (about 7 µM as worked out from the volumes in the protocol) | AID 2557 | VLA-4 expressing cells, ligand binding flow cytometry; in the data active = inhibition above about 50%
Target sequence (P13612 whole entry, looked up): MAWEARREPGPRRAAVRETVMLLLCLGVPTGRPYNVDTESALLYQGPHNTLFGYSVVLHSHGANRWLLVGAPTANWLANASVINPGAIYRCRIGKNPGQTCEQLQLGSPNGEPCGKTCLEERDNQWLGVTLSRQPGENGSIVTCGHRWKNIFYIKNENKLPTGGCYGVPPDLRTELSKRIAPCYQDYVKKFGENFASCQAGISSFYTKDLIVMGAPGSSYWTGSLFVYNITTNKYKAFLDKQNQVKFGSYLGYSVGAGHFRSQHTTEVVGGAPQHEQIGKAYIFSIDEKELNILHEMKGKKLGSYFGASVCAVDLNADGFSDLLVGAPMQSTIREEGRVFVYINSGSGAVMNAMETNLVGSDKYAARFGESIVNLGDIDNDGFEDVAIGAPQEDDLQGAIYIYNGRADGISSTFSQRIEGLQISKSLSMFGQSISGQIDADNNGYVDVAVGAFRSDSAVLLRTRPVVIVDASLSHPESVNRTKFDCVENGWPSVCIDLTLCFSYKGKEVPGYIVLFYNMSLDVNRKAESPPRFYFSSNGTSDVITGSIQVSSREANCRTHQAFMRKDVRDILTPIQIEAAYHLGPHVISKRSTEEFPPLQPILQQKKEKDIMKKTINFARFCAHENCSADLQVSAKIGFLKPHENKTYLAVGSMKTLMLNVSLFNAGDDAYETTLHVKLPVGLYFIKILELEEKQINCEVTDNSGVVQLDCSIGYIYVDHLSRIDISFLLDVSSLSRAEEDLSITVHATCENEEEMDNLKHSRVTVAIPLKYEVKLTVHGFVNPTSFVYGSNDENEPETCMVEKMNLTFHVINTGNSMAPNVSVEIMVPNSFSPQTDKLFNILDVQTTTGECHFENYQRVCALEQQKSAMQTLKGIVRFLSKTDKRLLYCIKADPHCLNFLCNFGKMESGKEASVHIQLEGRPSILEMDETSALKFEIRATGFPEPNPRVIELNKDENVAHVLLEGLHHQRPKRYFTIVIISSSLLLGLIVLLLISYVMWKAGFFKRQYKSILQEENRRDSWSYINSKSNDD
AI-2 QS mod: modulates the Vibrio harveyi AI-2 quorum sensing system; Vibrio harveyi JMH597 AI-2 luminescence/OD600 ratio, 9 h; stronger effect = lower value; strain lacks LuxN and CqsS sensors; 0 = neutral-control median; activity change, % at 7.5 µM; hit rate 0.4% among 300,000; AID 2094; in the data active = activity change below about -75%, passing the limit was not always enough; inconclusive = no clear call, values can overlap the other calls;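 note: luminescence divided by OD600 gain over 9 h not by final OD600 alone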
Platelet DG rel: modulates dense granule release in human platelets. human platelet-rich plasma, SFLLRN dense granule ATP release, luminescence. inhibition, %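 (compounds screened at 7.5 µM in platelet-rich plasma)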. hit rate 0.22% among 300,000. AID 1663;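 active = mean replicate score, as percent of positive control, at or above 50; inconclusive = mean below 50 but at least one replicate at or above 50; inactive = mean and every replicate below 50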
CHT allo act: allosterically activates the human high affinity choline transporter; B-score at 10 µM; hit rate 0.49% among 310,000; CHT-expressing cells, membrane potential dye, choline EC20; stronger effect = higher value; LV-AA mutant CHT in HEK293 cells;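 active = initial fluorescence not abnormally high and integrated response B-score, plate-corrected, over 3 SD above library mean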
HIF act: HIF pathway transcriptional activation. U2OS HRE-luciferase reporter, luminescence; normalized: DMSO 0%, desferrioxamine 100%. activation, % at 7.5 µM (by protocol). hit rate 0.32% among 300,000;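 active = mean activation of at least 10% of the iron chelator positive control signal, with at least half of replicates also reaching 10%; inconclusive = mean and replicate majority disagree about reaching 10%; inactive = mean and most replicates under 10%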
CHT block: inhibitors of human choline transporter CHT | Q9GZV3 | CHT-expressing cells, membrane potential dye, choline response; stronger effect = lower value | B-score at 10 µM | hit rate 0.86% among 310,000;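 active = B-score over 3 SD under the library average, and starting fluorescence ratio not unusually high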;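 note: choline stimulus applied at its EC90 after an EC20 pre-addition; B-score computed on integrated fluorescence ratio after choline addition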
CHT block conf: confirmation of human choline transporter CHT inhibitors | hit rate 70% among 2,400 | shares compounds with CHT block | CHT-expressing cells, choline membrane potential dye; LV-to-AA substituted CHT, HEK293 cells | CHT activity remaining % of control (stronger effect = lower value), % at 10 µM;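 active = choline transporter activity left, mean of duplicates at 10 µM, below buffer-only control mean minus 3 SD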;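 note: depolarization triggered by choline at its EC90 following an EC20 pre-addition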
HEK293 MPD ctr: activity in parental HEK293 cells lacking CHT; membrane potential ratio readout (active if shifted either direction beyond buffer ±3SD; no single direction) at 10 µM; shares compounds with CHT block; hit rate 4% among 2,400; membrane potential dye, choline response; active = decrease or increase beyond buffer ±3SD;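 note: parental cells lack the transporter so any hit is non-specific; ratio is peak minus trough fluorescence over baseline after EC90 choline challenge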
Of the large screens only hits and unclear results are named; the others gave an inactive call (follow-up assays come after a bar, where shown). Only some compounds are listed: those with a hit (about 2.2% of all), similar ones and a draw of the others.

COc1ccc2sc(N(CCN(C)C)C(=O)/C=C/c3cccs3)nc2c1	none
O=C(NCc1ccccc1)C1CCCN(c2ncnc3c2nc2n3CCCCC2)C1 (centres undefined)	none
COc1cc(CCCN2C(=O)C(=O)NC[C@H]2Cc2cccc3ccccc23)cc(OC)c1OC	CHT block -5.07 | CHT block conf 45.0% | HEK293 MPD ctr inactive
O=C(O)CN1C(=O)/C(=C/C=C/c2ccccc2)SC1=S	CHT block -8.5 | CHT block conf 40% | HEK293 MPD ctr inactive
O=C(Cc1cccs1)NNC(=S)NCc1ccc(Cl)cc1	none
CCCCCn1c(CN2CCN(c3cccc(Cl)c3)CC2)nc2c1c(=O)n(C)c(=O)n2C	none (no result: HIF act)
O=S(=O)(/C=C/c1ccccc1)N1CCN(c2nc(-c3cccnc3)nc3ccccc23)CC1	none
O=C(COC(=O)c1ccc(OC(F)(F)F)cc1)NCCN1C(=O)CSC1=O	none (no result: AI-2 QS mod, Platelet DG rel, CHT allo act, HIF act, CHT block)
CC(CCN1CCN=C1Nc1ccccc1)c1ccccc1 (centres undefined)	none
c1ccc(CCCCN2C(Nc3ccccc3)=NC[C@@H]2Cc2ccccc2)cc1	CHT block -7.5 (no result: AI-2 QS mod, Platelet DG rel, HIF act) | CHT block conf 32% | HEK293 MPD ctr inactive
O=[N+]([O-])c1ccc(N/N=C/c2cccnc2)cc1	none
O=C(C1CCCN(S(=O)(=O)c2cc(Cl)ccc2Cl)C1)N1CCOCC1 (centres undefined)	none
CC(NCc1ccc(-c2ccccc2)cc1)C(O)c1ccccc1 (centres undefined)	none
CCOc1ccc(C(=O)/C=C/c2ccc(SC)cc2)cc1	none (no result: VLA-4 inh)
Cn1nc(-c2ccccc2)c2nc3ccccc3nc21	CHT block -6.3 | CHT block conf inactive | HEK293 MPD ctr -9.9
CC1Cc2nc(SCC(=O)Nc3nc4ccccc4s3)n(C)c(=O)c2S1 (centres undefined)	CHT block -5.1 | CHT block conf inactive | HEK293 MPD ctr inactive
Cc1ccc(CN(C(=O)COc2ccc(C)c(C)c2)C2CCS(=O)(=O)C2)o1 (centres undefined)	none (no result: HIF act)
CC(=O)N1CCN(c2ccc(NC(=O)c3ccc(F)cc3)cc2)CC1	none
COc1ccc([N+](=O)[O-])c(S(=O)(=O)c2ccccc2)n1	AI-2 QS mod inconclusive, CHT block -5.3 | CHT block conf 44% | HEK293 MPD ctr inactive
COc1ccc(/C=C/C2=Nc3ccccc3NC(C)(C)C2)cc1OC	none
O=C1CC2(CCN(S(=O)(=O)c3ccccc3F)CC2)Oc2ccccc21	none
COc1ccc([N+](=O)[O-])c(S(=O)(=O)c2ccc(Cl)cc2)n1	AI-2 QS mod -145, CHT block -6.6 | CHT block conf 48% | HEK293 MPD ctr inactive
CC(=O)Nc1nc(=S)ss1	none
CC(C)(C)c1ccc(C(=O)NCCC(=O)N2CCC3(CC2)NCCc2[nH]cnc23)cc1	none
O=C(On1c(-c2ccccc2)nc2ccccc2c1=O)c1ccco1	CHT block -9.72 | CHT block conf 57.0% | HEK293 MPD ctr inactive
Cc1cc(NC(=O)CCC(=O)N(Cc2ccccc2)C2(C(=O)NC3CCCCC3)CCCC2)no1	CHT block -5.6 | CHT block conf inactive | HEK293 MPD ctr inactive
c1ccc2c(N3CCCCC3)ncnc2c1	none
COc1cccc(C(=O)NN/C(C)=C/C(=O)C(F)(F)C(F)(F)C(F)(F)F)c1	CHT block -8.4 (no result: HIF act) | CHT block conf 67% | HEK293 MPD ctr inactive
c1ccc2c(c1)nc(N1CCCCCC1)c1ccccc12	none
Cc1noc(C)c1COC(=O)c1cnc(Cl)c(Cl)c1	CHT block -6.9 | CHT block conf 47% | HEK293 MPD ctr inactive
COc1cccc(C(=O)NNC(=O)Cc2ccc(Cl)cc2)c1	none
Cc1noc(C)c1S(=O)(=O)Nc1ccccc1Oc1ccccc1	CHT block -13 | CHT block conf inactive | HEK293 MPD ctr inactive
O=c1oc(-c2ccc(Br)cc2)nc2ccccc12	none
COc1cccc(NC(=O)c2cc3ccccc3o/c2=N\O)c1	AI-2 QS mod inconclusive, CHT block -6.3 | CHT block conf inactive | HEK293 MPD ctr inactive
CC(C)CC(=O)Nc1nc(=S)ss1	CHT block -6.8 | CHT block conf 40% | HEK293 MPD ctr inactive
O=C(CCC1CCCN(c2ncccn2)C1)NCc1ccc(F)c(F)c1 (centres undefined)	CHT block -5.78 | CHT block conf 63.9% | HEK293 MPD ctr inactive
CCc1ccc(NC(=O)CS(=O)CC(=O)Nc2ccc(-n3cnnn3)c(C)c2)cc1 (centres undefined)	none
Cc1ccc[n+](CC(=O)c2ccc(Br)cc2)c1C	CHT block -9.7 | CHT block conf 39% | HEK293 MPD ctr inactive
O=C(CSc1nnc(Cc2ccsc2)o1)c1ccccc1	CHT block -5.2 | CHT block conf 70% | HEK293 MPD ctr inactive
Cn1c(CCNC(=O)c2cccs2)n[nH]c1=S	CHT block -6.8 | CHT block conf inactive | HEK293 MPD ctr inactive
COc1ccc(N2C(=O)C(CC(=O)Nc3ccccc3)N(CCc3ccc(OC)c(OC)c3)C2=O)cc1 (centres undefined)	CHT block -8.74 | CHT block conf inactive | HEK293 MPD ctr inactive
COc1ccc(N=Cc2cc(Cc3ccccc3Cl)cc([N+](=O)[O-])c2O)cc1OC	CHT block -5.97 | CHT block conf inactive | HEK293 MPD ctr inactive
Cc1ccc(CS(=O)Cc2ccc(C(=O)NC3CCCCCC3)o2)cc1 (centres undefined)	CHT block -9.5 | CHT block conf 36% | HEK293 MPD ctr inactive
Cn1c(-c2ccncc2)nc2ccccc21	none
CC(=O)NN1C(=O)c2ccc(Oc3cccc([N+](=O)[O-])c3)cc2C1=O	CHT block -8.3 | CHT block conf 23.0% | HEK293 MPD ctr inactive
CCOC(=O)C1CCN(C(=O)CN(c2ccc(Cl)c(C(F)(F)F)c2)S(C)(=O)=O)CC1	CHT block -6.36 | CHT block conf inactive | HEK293 MPD ctr inactive
Cc1ccc(NC(=O)CSc2n[nH]c(=O)n2C2CC2)cc1S(=O)(=O)N1CCOCC1	CHT block -6.75 | CHT block conf inactive | HEK293 MPD ctr inactive
Cc1ccc(CS(=O)Cc2ccc(C(=O)NC3CCC(C)CC3)o2)cc1 (centres undefined)	CHT block -9.8 | CHT block conf 3.4% | HEK293 MPD ctr inactive
O=S(=O)(Nc1ccc(N2CCCCC2)cc1)c1cccs1	none
CCCCCCCn1ccc(=N)cc1	none
COc1cc(COc2ccc3c(C)c(CC(=O)O)c(=O)oc3c2C)cc(OC)c1OC	none
COc1cc2c(cc1OC)-c1cc(N3CCCc4ccccc43)nc(=O)n1CC2	CHT block -6.32 | CHT block conf 69.7% | HEK293 MPD ctr inactive
Cc1ccc(C(=O)N/C(=C\C=C\c2ccccc2)C(=O)NCc2ccco2)cc1	CHT block -6.59 | CHT block conf 53.6% | HEK293 MPD ctr inactive
COc1cccc(N2CCN(C(=O)C3CCCN(c4ncnc5c4nc4n5CCCCC4)C3)CC2)c1 (centres undefined)	CHT block -5.67 (no result: AI-2 QS mod) | CHT block conf 37.8% | HEK293 MPD ctr inactive
C(=C\c1ccccc1)/CN1CCN(c2ncnc3c2oc2ccccc23)CC1	none
COc1ccc(OC)c(NS(=O)(=O)c2ccc(NC(C)=O)cc2)c1	none
